Assay outcomes as filed in PubChem BioAssay.
Rows were chosen to be rich in hits. Some 2.8% of all compounds tested hit in one or more screens of this group.
PAX8 inh HTS: lowers PAX8-driven luciferase in RMG-I cells. 360,000 compounds, 1.2% hits. inhibition, % at 12.6 µM. AID 652154. RMG-I TPO-luciferase reporter, SteadyGlo, 24 h;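 active = mean replicate inhibition at least 60% with every replicate also reaching 60%; inconclusive = only one of the two criteria is met; inactive = mean below 60% and not all replicates reaching 60%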;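 note: luciferase light reporting Pax8 driven TPO promoter activity; plate controls were median of neutral control wells for no effect and mitoxantrone controls for full effect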
LMP1 NFkB inh: reduces LMP1-driven NF-kappaB luciferase signal; LMP1-induced NF-kappaB luciferase reporter cells, luminescence; inhibition, % at 12.5 µM; 350,000 compounds, 0.69% hits; AID 504558; in the data active = inhibition above about 41%; inconclusive = no clear call, values can overlap the other calls;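 note: 0% = neutral control wells and 100% = reference inhibitor control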
Peg3 prom inh-1: inhibitors of Peg3 promoter; HeLa PEG-Prom luciferase reporter, luminescence, overnight; inhibition, % at 20 µM; 360,000 compounds, 1.7% hits;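 active = inhibition of at least 50% at 20 µM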
HIF-2a inh: HIF-2a inhibition. 360,000 compounds, 0.72% hits. 786-0 RCC cells HIF-2a reporter, luciferase luminescence, overnight. inhibition, % at 18.8 µM;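 active = inhibition of the luminescence signal of 40% or more relative to plate controls, in a single-dose primary screen at 18.75 µM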
Shn3 inh set2: inhibitors of Schnurri-3 3'UTR reporter in osteoblasts; Clone20 osteoblast Shn3 3'UTR firefly luciferase, 24 h; inhibition, % at 12.5 µM; 360,000 compounds, 0.52% hits; AID 588674;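 active = mean inhibition of at least 75% with every replicate also reaching 75%; inconclusive = mean inhibition at least 75% but some replicate below; inactive = mean inhibition below 75%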;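 note: 0% = median of neutral control wells and 100% = pilot-screen positive control compound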
TRPM1 prom inh: inhibitors of MITF-driven TRPM1 promoter in melanoma cells; SK-MEL-5 TRPM1 promoter luciferase, 24 h; inhibition, % at 12.5 µM; 330,000 compounds, 0.83% hits;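 active = mean inhibition across replicates of 60% or more, whatever share of single replicates reaches that level; inconclusive = some that reach 60%, reason not given; inactive = mean inhibition across replicates below 60%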
Peg3 prom inh-2: Peg3 promoter inhibition confirmation; shares compounds with Peg3 prom inh-1; HeLa PEG-Prom luciferase reporter, luminescence, overnight; inhibition, % at 20 µM; 1,300 compounds, 84% hits; AID 602417;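 active = at 20 µM dose, 40% or more inhibition averaged across four replicates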
Mdm2 MdmX conf: confirmation of inhibitors of human Mdm2/MdmX interaction, set 2 | shares compounds with HIF-2a inh | SaOS-2 split-luciferase Mdm2/MdmX complementation, luminescence | inhibition, % at 8 µM | 740 compounds, 99% hits | AID 504601;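 active = mean inhibition of the luminescence signal across two replicates at or above 26 percent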
Target sequence (O15151 whole entry, looked up): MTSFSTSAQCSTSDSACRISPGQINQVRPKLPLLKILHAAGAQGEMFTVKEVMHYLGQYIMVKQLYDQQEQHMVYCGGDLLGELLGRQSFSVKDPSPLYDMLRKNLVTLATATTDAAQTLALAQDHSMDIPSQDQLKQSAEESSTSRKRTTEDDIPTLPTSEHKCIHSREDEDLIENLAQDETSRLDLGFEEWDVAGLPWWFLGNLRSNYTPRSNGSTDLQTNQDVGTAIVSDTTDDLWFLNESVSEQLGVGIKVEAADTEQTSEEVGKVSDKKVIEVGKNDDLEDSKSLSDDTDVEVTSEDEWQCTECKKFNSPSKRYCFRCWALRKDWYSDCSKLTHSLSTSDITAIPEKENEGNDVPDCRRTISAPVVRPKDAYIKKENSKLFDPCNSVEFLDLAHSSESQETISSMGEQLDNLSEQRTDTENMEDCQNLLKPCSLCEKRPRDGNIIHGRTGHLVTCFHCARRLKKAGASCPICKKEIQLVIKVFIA
Target sequence (Q00987 whole entry, looked up): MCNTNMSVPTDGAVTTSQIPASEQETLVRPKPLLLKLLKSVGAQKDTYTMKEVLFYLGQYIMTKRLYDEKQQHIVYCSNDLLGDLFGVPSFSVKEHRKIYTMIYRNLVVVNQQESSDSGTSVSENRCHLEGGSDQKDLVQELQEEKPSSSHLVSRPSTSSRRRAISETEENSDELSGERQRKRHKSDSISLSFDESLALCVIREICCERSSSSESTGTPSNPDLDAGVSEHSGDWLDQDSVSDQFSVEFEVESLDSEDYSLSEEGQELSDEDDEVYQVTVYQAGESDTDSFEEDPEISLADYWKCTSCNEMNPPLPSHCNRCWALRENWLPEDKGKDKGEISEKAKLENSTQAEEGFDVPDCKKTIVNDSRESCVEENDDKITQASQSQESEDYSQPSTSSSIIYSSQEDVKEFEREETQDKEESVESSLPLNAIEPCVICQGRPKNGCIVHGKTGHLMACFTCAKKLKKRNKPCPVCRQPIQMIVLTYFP
HIF-2a inh conf: HIF-2a inhibition, single concentration confirmation | shares compounds with HIF-2a inh | 786-0 RCC cells, HIF-2a luciferase reporter luminescence, overnight | inhibition, % at 18.8 µM | 1,800 compounds, 56% hits;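 active = mean inhibition across four replicates of at least 40 percent at the single tested concentration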
HIF-1a cs: HIF-1a inhibition counter-screen for HIF-2a hits. inhibition, % at 18.8 µM. MiaPaCa-2 HIF-1a luciferase reporter, desferoxamine, overnight. shares compounds with HIF-2a inh. 1,800 compounds, 72% hits. AID 651589;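 active = mean inhibition of the reporter signal across four replicates at the single tested dose of 50% or more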
* marks the source's active call; other numbers are inactive results; ? = inconclusive; . = not tested or not shown; ! = a repeat was not active.

SMILES	PAX8 inh HTS	LMP1 NFkB inh	Peg3 prom inh-1	HIF-2a inh	Shn3 inh set2	TRPM1 prom inh	Peg3 prom inh-2	others
O=C(NC(c1ccc(F)cc1)c1ccc2ccccc2n1)C1CCN(Cc2ccc3ccccc3n2)CC1 (stereo not given)	9	.	10	19	-7	.	.
c1ccc(CN2CCC(Nc3nc(-c4cccnc4)nc4ccccc34)CC2)cc1	21	-9	100*	42*	6	-4	70*	HIF-2a inh conf=21;HIF-1a cs=79*
O=C(Nc1ccc(S(=O)(=O)N2CCOCC2)cc1)c1ccc([N+](=O)[O-])o1	-5	-53	101*	67*	27	47	.	HIF-2a inh conf=36;HIF-1a cs=78*
O=C(CCl)Nc1cccc(-c2cnc3ccccc3n2)c1	-78	-32	79*	-27	-262	73*	92*	Mdm2 MdmX conf=102*
O=C(c1ccc(Cl)cc1)N1CCCCC(Sc2nnc(-c3ccc4c(c3)OCO4)o2)C1=O (stereo not given)	70*	75*	54*	64*	70	80*	58*	HIF-2a inh conf=83*;HIF-1a cs=68*
COC(=O)c1c(NC(=O)c2ccc([N+](=O)[O-])o2)sc2c1CCN(C(C)C)C2	.	39	94*	29	4	63*	69*	Mdm2 MdmX conf=84*
CCCCC(=O)NC(c1ccccc1)c1ccc2cccnc2c1O (stereo not given)	87*	48*	55*	0	93*	65*	88*	Mdm2 MdmX conf=87*
CCOC(=O)C1C(=O)C=C(c2ccc(NS(C)(=O)=O)cc2)CC1c1ccco1 (stereo not given)	.	5	7	4	12	0	.
Cc1c(/C(O)=C2/C(=O)C(=O)N(Cc3cccnc3)C2c2ccccn2)cnn1-c1ccccc1 (stereo not given)	10	38	66*	67*	60	49	59*	HIF-2a inh conf=52*;HIF-1a cs=56*
CCC(=O)N1CC2(C1)[C@H](c1ccccc1)[C@H](CO)N2C(=O)c1ccccc1	-6	.	.	.	.	.	.
Cn1nnnc1Sc1ncnc2scc(-c3ccsc3)c12	98*	43*	95*	66*	-20	82*	96*	Mdm2 MdmX conf=103*;HIF-2a inh conf=49*;HIF-1a cs=100*
COc1cc2c(c(OC)c1OC)-c1ccc(NC(=O)c3ccccc3)c(=O)cc1[C@@H](NC(C)=O)CC2	60	-1	-3	6	-2	3	.
CSc1ccc2c(c1)C(N1CCN(C)CC1)Cc1ccccc1S2 (stereo not given)	-1	89*!	82*!	-4	1	31	84*
COc1ccc(NC(=O)N(C)[C@H]2C[C@H]3c4[nH]c5ccc(-c6cccc(C)c6)cc5c4CCN3C[C@H]2[C@H](C)O)cc1	.	5	92*	-14	-17	.	53*
N/C(=N\OC(=O)c1ccccc1)C(C(=O)NOC(=O)c1ccccc1)C1CCCCC1 (stereo not given)	.	-50	86*	-154	59	5	97*
C[C@H]1CN([C@@H](C)CO)C(=O)Cc2cc(NS(C)(=O)=O)ccc2O[C@H]1CN(C)CC1CCCCC1	5	.	.	.	.	.	.
O=C(N/N=C/c1ccco1)c1cc(-c2ccccc2)nc2ccccc12	13	0	0	-17	-6	12	.
Cc1ccccc1-c1cnc2c(c1)C(=O)N([C@H](C)CO)C[C@H](C)[C@H](CN(C)Cc1cncnc1)O2	-6	.	.	.	.	.	.
Cc1noc(C)c1NC(=O)N(C)C[C@H]1Oc2c(cccc2N(C)C)C(=O)N([C@H](C)CO)C[C@H]1C	-5	.	.	.	.	.	.
COc1cc(CNCCc2ccc(S(N)(=O)=O)cc2)ccc1OCc1ccc(Cl)cc1	.	-4	92*	75*	45	-11	.	HIF-2a inh conf=-8;HIF-1a cs=94*
CC(C)Nc1ccc(Nc2ccnc3cc4ccccc4cc23)cc1	97*	-143	108*	55*	13	88*	.	Mdm2 MdmX conf=103*
C[C@H](CO)N1C[C@H](C)[C@H](CN(C)C(=O)c2cnccn2)Oc2ncc(-c3ccccc3F)cc2C1=O	-10	.	.	.	.	.	.
CC(C)c1ccc(NC(=O)CSc2nc(-c3ccccc3F)nc3nc[nH]c23)cc1	-6	3	60*	18	12	5	25
O=S(=O)(c1ccccc1F)N1CC[C@H]2[C@H](CO)Nc3ccc(-c4cccc(F)c4)cc3[C@H]21	15	.	.	.	.	.	.
CC(=O)Nc1ccc2c(c1)C(=O)N(C)[C@@H]1CC[C@@H](CC(=O)NCc3ccc(F)cc3)O[C@@H]1CO2	-6	.	.	.	.	.	.
SMILES	PAX8 inh HTS	LMP1 NFkB inh	Peg3 prom inh-1	HIF-2a inh	Shn3 inh set2	TRPM1 prom inh	Peg3 prom inh-2	others
CCN(CCO)c1ccc(N=Nc2cc(C)[nH]n2)cc1	87*	63*	72*	55*	15	76*	56*
CCOc1ccccc1C1CC(=O)Nc2cc3c(cc21)OCCO3 (stereo not given)	.	12	4	21	61	9	.
Cn1c(=N)n(CC(=O)c2ccc(Br)s2)c2ccccc21	.	-43	-138	-184	-29	-15	.
CCCC(=O)Nc1sc2c(c1C#N)CCCCC2	.	-28	-349	-272	-40	-47	.
CC1NC(=S)N(Cc2ccccc2)C1=O (stereo not given)	-11	2	7	1	8	5	.
C[C@@H]1CN([C@H](C)CO)C(=O)Cc2cc(N(C)C)ccc2O[C@H]1CN(C)C(=O)Nc1ccc(F)cc1	-8	.	.	.	.	.	.
COc1cc(/C=N/O)ccc1OCc1ccc(C(=O)O)cc1	94*	86*	86*	89*	90*	96*	69*	HIF-2a inh conf=90*;HIF-1a cs=-74
O=C1CCC2S/C(=C/Nc3ccc(C(F)(F)F)cc3)C(=O)N12 (stereo not given)	72*	51*	67*	97*	57	86*	89*	HIF-2a inh conf=98*;HIF-1a cs=105*
CNC[C@H]1Oc2c(NC(=O)c3nc4ccccc4s3)cccc2C(=O)N([C@@H](C)CO)C[C@@H]1C	-4	.	.	.	.	.	.
C[C@@H]1CN([C@H](C)CO)C(=O)Cc2cc(NC(=O)Nc3ccccc3)ccc2O[C@H]1CN(C)C(=O)Nc1ccc2c(c1)OCO2	-4	.	.	.	.	.	.
COCCn1c(C)cc(C(=O)COc2ccc(C)nc2[N+](=O)[O-])c1C	-21	45*	66*	75*	58	36	72*	HIF-2a inh conf=77*;HIF-1a cs=85*
O=C1COc2ccc(C(=O)CSc3nc4ccccc4c(=O)n3-c3ccc(Cl)c(Cl)c3)cc2N1	13	-22	76*	9	4	35	33
O=C(N/N=C/c1ccc(C(F)(F)F)cc1)c1ccc(O)cc1	-8	-28	-132	-112	-12	-39	.
C[C@@H]1CN([C@H](C)CO)C(=O)c2cc(C#Cc3cccnc3)cnc2O[C@H]1CN(C)Cc1ccc(F)cc1	-2	.	.	.	.	.	.
